Test results reported in ChEMBL document CHEMBL3988442, “University of Dundee, Small-Polar-MMV Screening Library” (2021).
In all, about 48,000 compounds went through this assay and about 13,000 (27%) showed an effect of 50% or more. This is one part of the list.

Each compound was assayed on Wolbachia pipientis (assay: Anti-Wolbachia Cell-Based Screen). Settings: 5 µM.
Format: functional
Parameters: scale not given: in the data most compounds retested in dose-response had high values

Row | Structure (SMILES) | Percent Effect [%]
1 | COc1ccccc1CN1C[C@@H]2CN(C(C)=O)CCO[C@@H]2C1.O=C(O)C(F)(F)F | 111.4
2 | COc1ccc(C(C)N2CCC(NS(C)(=O)=O)CC2)cc1Cl (stereo not drawn) | -1.711
3 | Cc1cc(NC2CCCN(Cc3ccc(F)cc3)C2)n2nc(C)cc2n1 (stereo not drawn) | 43.11
4 | CC(C)NC(=O)C[C@@H]1CCNC[C@@H]1Cc1cc(-c2ccccc2)on1 | 3.733
5 | CCNC(=O)NC1CCC(Oc2ccccc2C#N)CC1 (stereo not drawn) | 4.038
6 | Cc1nn(C)cc1-c1cc(C(F)F)n2nc(CCC(=O)O)nc2n1 | 110.6
7 | Cc1occc1CNC(=O)C1(C)CCCN(C(=O)c2ccccc2)C1 (stereo not drawn) | 10.24
8 | Cc1n[nH]c(C2CN(C(=O)c3ccc(=O)n(C)c3)CCO2)n1 (stereo not drawn) | -1.43
9 | O=C([C@@H]1CCS(=O)(=O)[C@@H]2CN(c3ncccn3)C[C@@H]21)N1CCOCC1 | 104.7
10 | Cn1c(C(=O)NC2CC2)nc2c1CCN(c1ncccn1)C2 | -5.985
11 | CC(C)N1CCC(Cc2cncc(-c3cc(F)ccc3C(=O)O)n2)C1 (stereo not drawn) | 135
12 | Cc1cnn(CC2CCCCN2CCCS(N)(=O)=O)c1 (stereo not drawn) | -7.264
13 | Cc1cc(C(=O)N2CCN(c3nc4c(F)cccc4s3)CC2)no1 | 123.7
14 | COCC(=O)NC[C@]12COC[C@H]1CN(Cc1ccc3c(c1)OCO3)C2.O=C(O)C(F)(F)F | 110
15 | CC(NC1(CNS(C)(=O)=O)CCOCC1)c1ccccc1 (stereo not drawn) | 3.887
16 | CC(=O)N(C)CC(=O)NC(CC(C)C)c1cccs1 (stereo not drawn) | 5.598
17 | CCN1CCn2c(C)cnc2C12CCN(C(=O)NCC(C)C)CC2.O=C(O)C(F)(F)F | 99.78
18 | CCC1CN(C(=O)c2cc(C(C)=O)c(C)[nH]c2=O)CCN1C(C)C (stereo not drawn) | 0.5617
19 | C[C@H]1C[C@H]2CN(C(=O)c3ccncn3)CC[C@H]2O1 | 2.98
20 | Cc1csc(-c2cccc(NC(=O)N3CCOCC3)c2)n1 | -7.869
21 | CNc1nc(CNC(=O)Nc2ccccc2-c2noc(C)n2)cs1 | 2.213
22 | O=C(CCCOc1ccccc1Cl)N1CCCC(n2cncn2)C1 (stereo not drawn) | 20.25
23 | CCn1cnnc1CNC(=O)N1CCN(c2cccc(C)c2)CC1 | 81.4
24 | COc1coc(CN2CCCC(CCc3ccccc3C)C2)cc1=O (stereo not drawn) | -0.7566
25 | COc1ccc(CN(C)[C@@H]2COC[C@H]2c2ccc(F)cc2)cc1.O=C(O)CC(O)(CC(=O)O)C(=O)O | 117.4
26 | Cc1cccc(CN2C(=O)CC[C@@H]3[C@H]2CCN3Cc2ccc(F)cc2)n1.O=C(O)C(F)(F)F.O=C(O)C(F)(F)F | -9.661

Row | Structure (SMILES) | Percent Effect [%]
27 | CN(C)C[C@H]1C[C@H](CO)CN(C(=O)c2cc(S(N)(=O)=O)ccc2F)C1 | -6.33
28 | Cc1cc(CNS(C)(=O)=O)ccc1N(C)C | 110.2
29 | CN(CC(=O)Nc1ccccc1C(=O)NC1CC1)Cc1ccccc1Cl | 6.232
30 | COc1ccc(-c2nc(CN3CCCS3(=O)=O)co2)cc1 | -14.94
31 | CNC(=O)c1ccc(OC)c(NCc2noc(-c3ccsc3)n2)c1 | -18.11
32 | Cc1cnn(CC(C)NCc2csc(-c3cnn(C)c3)n2)c1 (stereo not drawn) | 15.88
33 | CCC(NC(=O)c1ccco1)c1ccccc1OCC(=O)N1CCCC1 (stereo not drawn) | 7.206
34 | CNc1cccc(C2CCCN(C(=O)Cc3ccccc3)C2)n1 (stereo not drawn) | 110.2
35 | Cc1ccccc1-c1noc(CN2CC(n3cccn3)C2)n1 | 17.98
36 | O=C1NCCCCC1NC(=O)N1CCCc2cc(F)ccc21 (stereo not drawn) | -6.196
37 | CNC(=O)c1ccc(NC(=O)NC(C)c2cc(C)oc2C)cc1 (stereo not drawn) | -7.2
38 | CC(C)c1noc(CCNC(=O)NCC2COc3ccccc3O2)n1 (stereo not drawn) | 100.4
39 | COc1cccc(-c2nc(C)c(C(=O)N[C@@H](C)C(=O)O)s2)c1 | -5.733
40 | Cc1oc(-c2ccc(F)cc2F)nc1CN1C[C@@H](C)O[C@@H](C)C1 | 30.19
41 | COc1cccn(CC(=O)N(C)Cc2ccoc2)c1=O | -6.863
42 | Cn1c(CN2CCOC(CNc3cccnn3)C2)nnc1C1CC1 (stereo not drawn) | 105.6
43 | CCc1ncc2c(n1)CN(CC(=O)N1CCc3sccc3C1)CC2 | 0.7848
44 | CC1(Cc2ccc(F)cc2)Cc2cc(C(=O)NCCO)ccc2O1 (stereo not drawn) | 96.1
45 | Cc1n[nH]cc1CNC1CCN(c2ccc(F)cc2)CC1.Cl | -3.892
46 | COCCN1CCC(C)(c2cc(O)[nH]n2)CC1 | 107.8
47 | COc1c(C)cnc(CN2CCC(C(=O)N(C)C)CC2)c1C | 2.904
48 | COc1cc(CN(C)C(=O)NCCNC(=O)C2CC2)ccc1SC | 6.493
49 | CC(C)[C@H](N)C(=O)N1CCSc2ccccc2C1.Cl | 101.9
50 | Cc1nn(C)c(C)c1C(C)NC(=O)Nc1cccnc1N1CCCC1 (stereo not drawn) | 8.996
51 | COc1cc(N2CCC3(CCCN3Cc3ccn(C)n3)CC2)ncn1.O=C(O)C(F)(F)F | -11.95
52 | CC(C)C(=O)NCc1ccccc1NS(=O)(=O)c1ccccc1 | -3.24

Row | Structure (SMILES) | Percent Effect [%]
53 | O=C(NCc1nncn1C1CC1)C1(c2cccc(F)c2)CCOCC1 | 0.3927
54 | Cn1cc(C(=O)Nc2cccc(Oc3ccncc3)c2)ccc1=O | -26.42
55 | O=C(C1CCCCO1)N1CCc2ncnc(NCc3ccon3)c2CC1 (stereo not drawn) | -8.792
56 | CC(NC(=O)c1cc(-c2cccc(Cl)c2)no1)C(=O)N(C)C (stereo not drawn) | -38.11
57 | Cc1cc(C(=O)N2CCc3c(CN(C)C(C)C)n[nH]c3C2)[nH]n1 | 101.7
58 | CCCC(=O)Nc1ccc(CC(=O)N(CC)CC2CCCCO2)cc1 (stereo not drawn) | -7.616
59 | CN(Cc1ccc(Cl)c(F)c1)C(=O)c1ccncc1F | 5.158
60 | CCN(Cc1nc(COC)no1)C(=O)CCn1c(C)cc2ccccc21 | -20.66
61 | CCCc1n[nH]c(C2CN(C(=O)Cn3ccccc3=O)CCO2)n1 (stereo not drawn) | 125.8
62 | CC(C)(O)CCc1ccc(C(=O)N2CCN(CCS(C)(=O)=O)CC2)cc1 | -13.16
63 | CC(C)C(NCc1ccc(Cn2cncn2)cc1)c1ccc(F)cn1 (stereo not drawn) | 90.96
64 | CSCC(C)CNC(=O)N1CCSC(C)(C)C1 (stereo not drawn) | -11.84
65 | Nc1nc(N)c2c(n1)OC1(CCN(C(=O)CC3CCCCN3)CC1)C2 (stereo not drawn) | 102.3
66 | C[C@@H]1CN(C(=O)c2ccc(C#N)nc2)CC[C@@]1(O)C1CCOCC1 | -17.54
67 | Cc1nc(N2CCOCC2)nc2c1CCN(Cc1nccn1C)CC2.O=C(O)C(F)(F)F | 110.5
68 | c1csc(-c2nc(CN3CCOC(Cn4cccn4)C3)cs2)c1 (stereo not drawn) | 96.48
69 | Cc1ccccc1C1(CNC(=O)N2CCC(CC(N)=O)CC2)CC1 | -8.106
70 | CCN1CCN(C)C(=O)C12CCN(Cc1ccsc1)CC2.O=C(O)C(F)(F)F | -27.74
71 | O=C(O)[C@]12CN(CC3CCC3)C[C@H]1CN(c1cnccn1)C2 | 5.69
72 | Cl.Fc1ccccc1CNc1ccnc(C2CCNCC2)c1 | 96.16
73 | O=C(c1ccccc1)N(CC1CC1)c1cccnc1 | 119.1
74 | COc1cc(-c2cccc3c2OC(CN)C3)cc(OC)c1OC (stereo not drawn) | 1.955
75 | N#Cc1ncn(CCS(=O)(=O)c2ccc(Cl)cc2)n1 | -0.6249
76 | CN(C)CC1CSCCCN1C(=O)c1ccc(C(C)(C)C)cc1 (stereo not drawn) | 10.83
77 | CCc1nc(N)nc(N(C)Cc2nncn2CCOC)c1C | -4.118
78 | CN(Cc1ccc(F)cc1)[C@@H]1CN(C(=O)c2cccs2)C[C@H]1O | 3.837

Row | Structure (SMILES) | Percent Effect [%]
79 | O=S(=O)(C1CC1)N1CCC(Cn2cccn2)CC1 | 1.748
80 | CCC(=O)NC(C)c1ccccc1C (stereo not drawn) | 111
81 | Cn1nnc2c1C(COCc1ccccn1)CN(C(=O)c1cccs1)C2.O=C(O)C(F)(F)F (stereo not drawn) | -3.747
82 | CC(C(=O)N1CCN(c2ccccc2Cl)CC1)n1cncn1 (stereo not drawn) | 9.073
83 | CCc1ccc(CN(CCN(C)C)Cc2ccc(C)s2)nc1 | 19.31
84 | O=C(NCCNc1cccnc1)C(c1cccnc1)N1CCCC1 (stereo not drawn) | -8.824
85 | CN1CCN(Cc2cccnc2)C2(CCN(Cc3ccoc3)C2)C1=O.O=C(O)C(F)(F)F.O=C(O)C(F)(F)F.O=C(O)C(F)(F)F (stereo not drawn) | -11.48
86 | CN(C)c1nc2c(c(N(C)C)n1)CCN(C(=O)CN1C[C@@H]3CC[C@H]1C3)C2 | -4.711
87 | CCOc1ccc(Cl)c(C(=O)NC(C)C(N)=O)n1 (stereo not drawn) | -12.05
88 | Cc1ccc(C(C)(O)CNC(=O)c2sccc2Br)o1 (stereo not drawn) | 16.11
89 | CCc1nc(N2CCCC(CCOC)(C(=O)O)C2)ncc1C (stereo not drawn) | 2.702
90 | CN1CC[C@]2(CN(CC3CCOC3)C[C@H]2c2ccccc2)C1=O.O=C(O)C(F)(F)F (stereo partly drawn) | 100.2
91 | CCn1cnnc1CNC(=O)NC(C)c1cccs1 (stereo not drawn) | 5.383
92 | CCc1nc(C)cc(N2CCCC(C(=O)c3ccc(OC)cc3C)C2)n1 (stereo not drawn) | -51.86
93 | CCc1nc(COc2ccc(OCc3cnn(C)c3)cc2)no1 | -33.42
94 | Cc1cnc2n(c1=O)C(CC(=O)NCc1ccc(Cl)cc1)CS2 (stereo not drawn) | 120.8
95 | CC(C)C(C(=O)NC1CC1)n1cnc2cc(F)c(F)cc21 (stereo not drawn) | 15.81
96 | N#Cc1ccc(S(=O)(=O)NC(=O)C2CC2)c(C(F)(F)F)c1 | 6.344
97 | CC(C)c1nc(C2CCCN2c2ccnc(C3CCCC3)n2)no1 (stereo not drawn) | 0.08889
98 | CN1CCN(Cc2cn3c(n2)CN(Cc2ccc(F)cc2)CC3)CC1.O=C(O)C(F)(F)F.O=C(O)C(F)(F)F.O=C(O)C(F)(F)F | 107.8
99 | CCCN(C(=O)COC)c1nc2c(s1)CCc1c-2cnn1C | 1.347
100 | Cc1ccc(OCC(=O)Nc2cnccc2SCCCO)cc1C | -7.18
101 | Cc1cccc2c1CCN(c1cc(N3CCCC3CO)ncn1)C2 (stereo not drawn) | 1.096
102 | Cn1c(-c2ccccc2Cl)nc2cc(C(=O)NCCOCCO)cnc21 | -3.34
103 | Cc1ccoc1CNCc1nnc2n1CCCC2C(F)(F)F (stereo not drawn) | -14.27
